From PubChem BioAssay (NCATS) come the findings set out here.

Holding throughout (assay): Primary qHTS to identify gynecologic anti-cancer compounds using libraries of approved drugs and bioactive compounds (AID 1345084); also: nearly all actives have a fitted effect of over 55% in size
The test system of test [1] is CASKI. As to conditions: Gynecologic cancer cell panel viability, ATPlite luminescence, 48 h; series mostly up to 57.5 µM. Summed up:
(§1)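 48 h compound exposure at 37 C, 5% CO2; five-point qHTS. ATPlite luminescence readout of cell ATP.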

Test [2] has as its system Es-2. As to conditions: Gynecologic cancer cell panel viability, ATPlite luminescence, 48 h; series mostly up to 57.5 µM. Summed up: as §1
For test [3], the system named is HeLa. As to conditions: Gynecologic cancer cell panel viability, ATPlite luminescence, 48 h; series mostly up to 57.5 µM. Summed up:
as §1

Test [4] has as its system Hek293T. As to conditions: Gynecologic cancer cell panel viability, ATPlite luminescence, 48 h, control line for the selectivity index; series mostly up to 57.5 µM. Summed up:
as §1

Test [5] concerns JEG-3. As to conditions: Gynecologic cancer cell panel viability, ATPlite luminescence, 48 h; series mostly up to 57.5 µM. An outline of the steps:
as §1

The test system of test [6] is OV90. As to conditions: Gynecologic cancer cell panel viability, ATPlite luminescence, 48 h; series mostly up to 57.5 µM. Summed up: as §1
Test [7] relates to PA-1. As to conditions: Gynecologic cancer cell panel viability, ATPlite luminescence, 48 h; series mostly up to 57.5 µM. Summed up:
as §1

Test [8] concerns Tov-21-G. As to conditions: Gynecologic cancer cell panel viability, ATPlite luminescence, 48 h; series mostly up to 57.5 µM. Summed up: as §1
Test [9] deals with Tov112D. As to conditions: Gynecologic cancer cell panel viability, ATPlite luminescence, 48 h; series mostly up to 57.5 µM. An outline of the steps: as §1

Inconclusive results are not listed. A number with no mark means an inactive call. The source made the active and inactive calls. Calls follow the shape of the dose curve; as a rule, active = well fitted cell-killing curve with a large enough effect; inconclusive = small, poorly fitted or top-dose-only effect, or effect the other way; inactive = flat fitted curve, though single readings scatter. *1 amine or outer side, *2 acyl side, *3 side chain or, on linkers, in order; H or OH if unused. Where a SMILES comes first, the peptide text is derived from it. Bridges are numbered along the chain shown (N, C = ends). [ ]: non-standard residue; d: D form. The star is where a group is joined. ξ: configuration not given here. X10 = NC1=NCCC(C(N[*:1])C(=O)[*:2])N1; ΔAla(3-NHCONH2) = NC(=O)NC=C(N)C(=O)O; ξβ3hOrn = NCCCC(N)CC(=O)*; Dap = NC[CH](N)C(=O)O
% is scaled to controls: 0 for no effect and ±100 for the full control effect; potency is read from the fitted curve at half-maximal effect.

On to `O=C(CO)[C@@H](O)[C@H](O)[C@@H](O)CO`, for which the Potency entry in test [1], in test [2], in [3], in test [4], in [5] and in test [6] was “inactive” throughout. Further, the Potency entry in test [7], in test [8] and in [9] was “inactive” in each case.
On to `CCCCN(CCCC)C(C(N)=O)c1ccc(OC)cc1` (stereo unspecified), for which the Potency result in test [1], in test [2], in test [3], in [4], in test [5] and in test [6] was “inactive” in each case. Also, the Potency result in test [7], in test [8] and in test [9] was “inactive” throughout.
In the case of `O=C(CCCl)NCCc1ccccc1`, the Potency result in test [1], in test [2], in test [3], in test [4], in test [5] and in test [6] was “inactive” throughout. Also, the Potency entry in test [7], in test [8] and in test [9] was “inactive” each time.
Regarding `Nc1ccc([N+](=O)[O-])c(C(F)(F)F)c1`, the Potency entry in [1], in [2], in test [3], in test [4], in test [5] and in [6] was “inactive” throughout. The Potency result in [7], in test [8] and in test [9] was “inactive” each time.
On to `C1=CC2C3C=CC(C3)C2C1` (stereo unspecified), for which the Potency entry in [1], in [2], in test [3], in test [4], in [5] and in [6] was “inactive” in each case. Besides, the Potency result in test [7], in test [8] and in test [9] was “inactive” throughout.
Regarding `C[C@H]1C[C@H](O)c2ccsc2S1(=O)=O`, the Potency entry in test [1], in [2], in test [3], in [4], in test [5] and in [6] was “inactive” in each case. In addition, the Potency result in [7], in test [8] and in [9] was “inactive” in each case.
`COc1ccccc1OCC1CNC(=O)O1` (stereo unspecified): the Potency entry in [1], in test [2], in test [3], in test [4], in test [5] and in [6] was “inactive” each time. The Potency entry in test [7], in test [8] and in test [9] was “inactive” each time.
In the case of `CC(NN)c1ccccc1` (stereo unspecified), the Potency result in test [1], in test [2], in [3], in [4], in test [5] and in [6] was “inactive” each time. Also, the Potency result in test [7], in test [8] and in [9] was “inactive” in each case.
In the case of `O=C(O)CNC(=O)CNC(=O)CNC(=O)CSC(=O)c1ccccc1`, the Potency result in test [1], in [2], in test [3], in test [4], in test [5] and in test [6] was “inactive” each time. In addition, the Potency result in test [7], in test [8] and in test [9] was “inactive” each time.
`COc1ccc2c(c1)CCCC2=O`: the Potency entry in [1], in test [2], in test [3], in test [4], in test [5] and in test [6] was “inactive” each time. Also, the Potency entry in test [7], in [8] and in test [9] was “inactive” throughout.
Take `c1ccc2occc2c1`: the Potency result in test [1], in test [2], in test [3], in [4], in [5] and in test [6] was “inactive” each time. Besides, the Potency result in test [7], in test [8] and in test [9] was “inactive” each time.
Regarding `CCCN(CCC)C(=O)C(CCC(=O)OCCCN1CCN(CCOC(=O)Cc2c(C)n(C(=O)c3ccc(Cl)cc3)c3ccc(OC)cc23)CC1)NC(=O)c1ccccc1` (stereo unspecified), the Potency entry in test [1], in [2], in test [3], in test [4], in test [5] and in test [6] was “inactive” each time. Also, the Potency entry in [7], in test [8] and in test [9] was “inactive” in each case.
With `Nc1c(I)cc(I)c(C(=O)N(CCC(=O)O)c2ccccc2)c1I`, the Potency entry in [1], in test [2], in [3], in test [4], in test [5] and in [6] was “inactive” in each case. The Potency entry in [7], in test [8] and in [9] was “inactive” each time.
As for `O=[N+]([O-])c1ccc(-c2nc(-c3ccc(F)cc3)c(-c3ccncc3)[nH]2)cc1`, the Potency entry in [1], in [2], in test [3], in [4], in test [5] and in [6] was “inactive” each time. For the same compound, the Potency entry in test [7], in test [8] and in [9] was “inactive” throughout.
Turning to `Cc1ccccc1C(=O)N1CC/C(=N\OS(=O)(=O)O)c2ccc(Cl)cc21`, the Potency result in test [1], in [2], in [3], in test [4], in test [5] and in test [6] was “inactive” throughout. Moreover, the Potency entry in test [7], in test [8] and in [9] was “inactive” in each case.
For the compound `CCC(C(=O)NC(=O)NC(C)=O)c1ccccc1` (stereo unspecified), the Potency result in test [1], in test [2], in [3], in test [4], in [5] and in [6] was “inactive” each time. In addition, the Potency entry in test [7], in test [8] and in test [9] was “inactive” each time.
Take `CN(C)CCOC(c1ccccc1)c1ccc(Br)cc1` (stereo unspecified): the Potency entry in test [1], in [2], in [3], in test [4], in test [5] and in test [7] was “inactive” in each case. In addition, the Potency result in test [8] and in [9] was “inactive” in each case. Further, the Potency in test [6] is 12.6 µM (active).
Turning to `NCCCC(N)CC(=O)NCC1NC(=O)C(CO)NC(=O)C(N)CNC(=O)C(C2CCN=C(N)N2)NC(=O)C(=CNC(N)=O)NC1=O` (stereo not drawn) (H-[Dap]S[Dap](ξβ3hOrn)[ΔAla(3-NHCONH2)][X10]; lactam 1-C; configuration not given here), the activity change, negative = cytotoxicity in test [1] was 9.08% [at 0.462 µM]; in test [2], -0.941% [at 0.462 µM]; in test [3], -1.14% [at 0.462 µM]; in test [4], -1.45% [at 0.462 µM]; in test [5] it was 1.16% [at 0.462 µM]; in test [6], -2.62% [at 0.462 µM]. The activity change, negative = cytotoxicity in test [7] was 8.19% [at 0.462 µM]; in test [8] it was 4.2% [at 0.462 µM]; in test [9], 4.39% [at 0.462 µM].
On to `O=C(O)[C@H](O)[C@@H](O)[C@H](O[C@@H]1O[C@H](CO)[C@H](O)[C@H](O)[C@H]1O)[C@H](O)CO`, for which the Potency result in test [1], in test [2], in test [3], in [4], in test [5] and in test [6] was “inactive” throughout. For the same compound, the Potency entry in test [7], in [8] and in test [9] was “inactive” each time.
For `CN1Cc2cc(C(=O)N3CCC(C4CCNCC4)CC3)ccc2NC(CC(=O)O)C1=O` (stereo unspecified), the Potency result in test [1], in test [2], in test [3], in test [4], in test [5] and in test [6] was “inactive” throughout. The Potency result in test [7], in [8] and in [9] was “inactive” each time.
In the case of `Nc1ncnc2nc[nH]c12`, the Potency result in test [1], in [2], in test [3], in test [4], in test [5] and in test [6] was “inactive” throughout. The Potency entry in test [7], in test [8] and in test [9] was “inactive” in each case.
Regarding `O=c1[nH]c(=O)n([C@H]2O[C@H](CO)[C@@H](O)[C@@H]2O)cc1/C=C\Br`, the Potency entry in [1], in [2], in [3], in test [4], in test [5] and in test [6] was “inactive” each time. Also, the Potency result in test [7], in [8] and in [9] was “inactive” each time.
On to `COC(=O)c1c(Cl)c(Cl)c(C(=O)OC)c(Cl)c1Cl`, for which the Potency result in [1], in [2], in test [3], in test [4], in [5] and in test [6] was “inactive” each time. Besides, the Potency result in test [7], in [8] and in [9] was “inactive” each time.
As for `CC(NC(CCc1ccccc1)C(=O)O)C(=O)N1C(=O)N(C)CC1C(=O)O` (stereo unspecified), the Potency entry in [1], in test [2], in [3], in [4], in test [5] and in test [6] was “inactive” in each case. In addition, the Potency entry in test [7], in test [8] and in [9] was “inactive” each time.
